# Results from PubChem BioAssay (EPA / NIEHS).
# The source made the active and inactive calls. Rule for the calls: active = hit-call score of the fitted dose curve at least 0.9, where 1 is the maximum; inactive = score below 0.9.
# Read-out: Cytochrome P450 2C19 (Homo sapiens) (UniProt P33261)
# Assay: LTEA_HepaRG_CYP2C19: Life Technologies and Expression Analysis (LTEA) Assay for CYP2C19 using HepaRG (AID 2283482)
# Settings: mRNA level, 48 h; actives raise or lower the signal
# Description: LTEA_HepaRG is a cell based, multiplexed-readout assay that uses HepaRG, a human liver cell line, with measurements taken at 48 hours after chemical dosing on a 96-well plate.LTEA_HepaRG_CYP2C19 is one of 102 assay component(s) measured in the LTEA HepaRG cell culture assay. It is a marker of NR mediated metabolism.Data from the assay component LTEA_HepaRG_CYP2C19 was analyzed into 1 endpoint. This assay endpoint, LTEA_HepaRG_CYP2C19, was analyzed with bidirectional fitting relative to DMSO as the negative control and baseline of activity. Using a type of inducible reporter, measures of mRNA induction for gain or loss-of-signal activity can be used to understand regulation of transcription factor activity. To generalize the intended target to other relatable targets, this assay endpoint is annotated to the cyp intended target family, where the subfamily is xenobiotic metabolism.
# A total of 1060 chemcials from the ToxCast library were tested in eight-point concentration-response experiments. Cell culture and cytotoxicity assays were conducted at Thermo Fisher Scientific's Custom Services facility (Madison, WI). A single lot of human HepaRG cells (Thermo Fisher Scientific, Frederick, MD) was used for the cell culture experiments. 96-well format collagen type I coated plates of human HepaRG cells were prepared using established methods. Briefly, cryopreserved HepaRG cells were thawed, plated at a density of approximately 100,000 cells/well in HepaRG Thaw, Plate, and General Purpose media (HPRG770, Thermo Fisher Scientific), and incubated for 48 hours. 0.5% DMSO was selected as vehicle control to balance the requisite need of DMSO in HepaRG cultures to maintain differentiation (for example, baseline metabolism, proportions of hepatocytes vs. cholangiocytes), while enabling further hepatic receptor pathway activation (for example, PXR and CAR) in response to chemical exposure. 48 hours after plating, the culture medium was replaced with HepaRG Serum-Free Incudtion Media. Cells were exposed to each test chemical in duplicate and maintained in CO2 incubators for another 48 hours. Chemical plates were thawed to room temperature and 200x concentrations of treatment groups were prepared. 8-point conentration-reponse curves were made with the highest exposure at 100 uM, followed by half-log dilutions, all in 0.5% DMSO. Each test plate contained variouse controls, induction positive controls (1mM phenobarbital), cytotoxicity positive controls ([…] aflatoxin B1), vehicle controls (0.5% DMSO), and total lysis controls (0.5% DMSO). Cell morphology images were taken using an Essen IncuCyte FLR automated microscope, with six 96-well plates imaged in about 24 minutes. Images were captured and exported and JPEG files. Spent culture media was transfered to black-well plates for the LDH assay, and remaining media was sorted at -80 C for later use. Cells were treated with RLT buffer and frozen until shipped for gene expression analysis. Total RNA was isolated from the cell suspension in 75 uL of Buffer RLT (Qiagen, Germantown, MD 20874) by Quintiles/Expression Analysis (Durham, NC) using a custom isolation procedure. Total RNA from each plate well was transferred to a preamplification plate. Fluidigm's 96.96 Dynamic ArrayTM (Fluidigm, Amsterdam, the Netherlands) technology was used for gene expression analyses by quantitative reverse transcription polymerase chain reaction (qRT-PCR, performed by Quintiles/Expression Analysis, Durham, NC)89. Standard TaqManTM Assays (Applied Biosystems/ThermoFisher Scientific, Foster City, CA) were used to assess the expression of 93 genes selected based on their selectivity and sensitivity to important hepatic receptors known to be modulated by environmental chemicals; importance in human hepatocyte functionality; and hepatotoxicity. […]
# Sequence of Cytochrome P450 2C19 (Homo sapiens) (P33261 whole entry, looked up): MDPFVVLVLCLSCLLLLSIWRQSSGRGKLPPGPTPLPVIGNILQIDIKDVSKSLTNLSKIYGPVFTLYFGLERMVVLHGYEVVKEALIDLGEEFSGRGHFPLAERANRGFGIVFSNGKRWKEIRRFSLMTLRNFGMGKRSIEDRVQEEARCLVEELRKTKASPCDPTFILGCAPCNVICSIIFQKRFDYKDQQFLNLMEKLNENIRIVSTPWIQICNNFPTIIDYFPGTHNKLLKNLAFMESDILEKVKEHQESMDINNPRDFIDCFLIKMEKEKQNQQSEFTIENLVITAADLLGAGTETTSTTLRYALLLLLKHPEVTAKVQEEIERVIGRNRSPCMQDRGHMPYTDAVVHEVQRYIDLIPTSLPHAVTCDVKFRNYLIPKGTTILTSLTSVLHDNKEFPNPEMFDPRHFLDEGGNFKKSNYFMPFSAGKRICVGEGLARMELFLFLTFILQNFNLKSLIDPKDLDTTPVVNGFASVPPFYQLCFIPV
Structure (SMILES),outcome,AC50
CCCSP(=O)(OCC)Oc1ccc(Br)cc1Cl (stereo not given),inactive,–
CC1=NNC(=O)N(/N=C/c2cccnc2)C1,inactive,–
CCOP(=O)(SC(C)CC)N1CCSC1=O (stereo not given),inactive,–
CCOP(=S)(OCC)Oc1cc(C)nc(C(C)C)n1,–,16.1 µM (active)
C#CCC1=C(C)C(OC(=O)C2C(C=C(C)C)C2(C)C)CC1=O (stereo not given),inactive,–
Nc1nc(N)nc(NC2CC2)n1,inactive,–
CCc1cccc(C)c1N(C(=O)CCl)C(C)COC (stereo not given),–,16 µM (active)
CCc1cccc(CC)c1N(COC)C(=O)CCl,inactive,–
CCCSP(=O)(OCC)SCCC,inactive,–
S=C1NCCN1,inactive,–
CC(C)[C@H](C(=O)O[C@H](C#N)c1cccc(Oc2ccccc2)c1)c1ccc(Cl)cc1,–,34.2 µM (active)
CN(C)[C@@H]1C(=O)C(C(N)=O)=C(O)[C@@]2(O)C(=O)C3=C(O)c4c(O)cccc4[C@@](C)(O)[C@H]3[C@H](O)[C@@H]12,inactive,–
CCC(=NOC/C=C/Cl)C1=C(O)CC(C2CCOCC2)CC1=O (stereo not given),inactive,–
CC(=NC#N)N(C)Cc1ccc(Cl)nc1,inactive,–
CCCCSP(=O)(SCCCC)SCCCC,–,12.8 µM (active)
C[N+]1(C)CCCCC1,inactive,–
CC(COc1ccc(Oc2ccccc2)cc1)Oc1ccccn1 (stereo not given),inactive,–
CCCCN(CC)c1c([N+](=O)[O-])cc(C(F)(F)F)cc1[N+](=O)[O-],–,50 µM (active)
CNc1cnn(-c2cccc(C(F)(F)F)c2)c(=O)c1Cl,–,21.6 µM (active)
CCOP(=S)(OCC)OC(Cl)C(Cl)(Cl)Cl (stereo not given),inactive,–

Structure (SMILES),outcome,AC50
O=[N+]([O-])c1cc(C(F)(F)F)c(Cl)c([N+](=O)[O-])c1Nc1ncc(C(F)(F)F)cc1Cl,–,26 µM (active)
CCc1cnc(C2=NC(C)(C(C)C)C(=O)N2)c(C(=O)O)c1 (stereo not given),inactive,–
CC(C)N(C(=O)SCC(Cl)=C(Cl)Cl)C(C)C,inactive,–
CCCOCC(=Nc1ccc(Cl)cc1C(F)(F)F)n1ccnc1,–,32.5 µM (active)
CCOP(=S)(OCC)Oc1ccc([N+](=O)[O-])cc1,–,9.2 µM (active)
CNC(=O)ON=C(C)SC,inactive,–
COc1cc(OC)nc(Sc2cccc(Cl)c2C(=O)O)n1,inactive,–
C[Si](Cn1cncn1)(c1ccc(F)cc1)c1ccc(F)cc1,–,80.1 µM (active)
CSc1nc(NC(C)C)nc(NC(C)C)n1,–,1.96 µM (active)
CCOP(=O)(OCC)Oc1cc(C)nc(C(C)C)n1,inactive,–
Cc1nn(-c2cc(NS(C)(=O)=O)c(Cl)cc2Cl)c(=O)n1C(F)F,–,6.21 µM (active)
CN(C)NC(=O)CCC(=O)O,inactive,–
N#CSCSC#N,–,90.8 µM (active)
CCOC(=O)CC(SP(=O)(OC)OC)C(=O)OCC (stereo not given),inactive,–
C#CC(C)(C)NC(=O)c1cc(Cl)cc(Cl)c1,–,20.2 µM (active)
C=C(C)[C@H]1Cc2c(ccc3c2O[C@@H]2COc4cc(OC)c(OC)cc4[C@@H]2C3=O)O1,–,2.75 µM (active)
COP(=O)(NC(C)=O)SC (stereo not given),inactive,–
O=c1ccc(=O)[nH][nH]1,inactive,–
Nc1c(Cl)cc([N+](=O)[O-])cc1Cl,–,85 µM (active)
CNC(=O)ON=C(SC)C(=O)N(C)C,inactive,–
